# PubChem BioAssay (NCATS)
# Results filed as inconclusive are left out. A number with no mark means an inactive call. Calls of active or inactive are those of the source. Calls come from the whole dose curve; as a rule, active = well fitted cell-killing curve with a large enough effect; inconclusive = small, poorly fitted or top-dose-only effect, or effect the other way; inactive = no such curve, though single readings can be large or run the other way.
# What was measured:
# [1] = Quantitative High-Throughput drug screen in 47 multiple myeloma cell lines against the NCATS MIPE library collection: OCIMY7_PLB cell viability assay (AID 1918987); settings: OCI-MY7 myeloma viability, CellTiter-Glo ATP, 48 h; viability (% of DMSO): at 45.8 µM (top of the series); note: nearly all actives have a fitted effect of over 65% in size
# In short: (§1)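 Viability after 48 h drug exposure was measured as ATP-dependent luminescence. Cells, 500 per well, sat at 37 °C under 5% CO2; DMSO wells set 100%, media-only wells 0%.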
# [2] = Quantitative High-Throughput drug screen in 47 multiple myeloma cell lines against the NCATS MIPE library collection: OCIMY5_PLB cell viability assay (AID 1918988); note: nearly all actives have a fitted effect of over 65% in size
# In short: as §1
# [3] = Quantitative High-Throughput drug screen in 47 multiple myeloma cell lines against the NCATS MIPE library collection: SKMM1_PLB cell viability assay (AID 1919863); settings: SKMM1 myeloma viability, CellTiter-Glo ATP, 48 h; viability: hits give low values; note: nearly all actives have a fitted effect of over 35% in size
# In short: as §1
# [4] = Quantitative High-Throughput drug screen in 47 multiple myeloma cell lines against the NCATS MIPE library collection: U266_ATCC cell viability assay (AID 1919864); note: nearly all actives have a fitted effect of over 35% in size
# In short: as §1
# [5] = Quantitative High-Throughput drug screen in 47 multiple myeloma cell lines against the NCATS MIPE library collection: XG6_PLB cell viability assay (AID 1919865); note: nearly all actives have a fitted effect of over 40% in size
# In short: as §1
# [6] = Quantitative High-Throughput drug screen in 47 multiple myeloma cell lines against the NCATS MIPE library collection: PE2_PLB cell viability assay (AID 1919869); note: nearly all actives have a fitted effect of over 35% in size
# In short: as §1
# [7] = Quantitative High-Throughput drug screen in 47 multiple myeloma cell lines against the NCATS MIPE library collection: RPMI8226_ATCC cell viability assay (AID 1919871); note: nearly all actives have a fitted effect of over 30% in size
# In short: as §1
# [8] = Quantitative High-Throughput drug screen in 47 multiple myeloma cell lines against the NCATS MIPE library collection: OPM2_DSMZ cell viability assay (AID 1919872); note: nearly all actives have a fitted effect of over 30% in size
# In short: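 Approved and investigational drugs from MIPE 4.0 were added by pin tool to 500 cells per well. After 48 hours at 37C, ATP-based CellTiter-Glo luminescence indicated remaining viability.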
# [9] = Quantitative High-Throughput drug screen in 47 multiple myeloma cell lines against the NCATS MIPE library collection: KMS11_JCRBsus cell viability assay (AID 1919873); note: nearly all actives have a fitted effect of over 50% in size
# In short: as §1
# [10] = Quantitative High-Throughput drug screen in 47 multiple myeloma cell lines against the NCATS MIPE library collection: OPM1_PLB cell viability assay (AID 1918989); note: nearly all actives have a fitted effect of over 40% in size
# In short: as §1
# [11] = Quantitative High-Throughput drug screen in 47 multiple myeloma cell lines against the NCATS MIPE library collection: XG1_PLB cell viability assay (AID 1919866); note: nearly all actives have a fitted effect of over 35% in size
# In short: as §1
# [12] = Quantitative High-Throughput drug screen in 47 multiple myeloma cell lines against the NCATS MIPE library collection: VP6_DJ cell viability assay (AID 1919867); note: nearly all actives have a fitted effect of over 40% in size
# In short: as §1
# [13] = Quantitative High-Throughput drug screen in 47 multiple myeloma cell lines against the NCATS MIPE library collection: UTMC2_PLB cell viability assay (AID 1919868); settings: CellTiter-Glo ATP luminescence, 48 h; viability (% of DMSO control): at 45.8 µM (top of the series); note: nearly all actives have a fitted effect of over 55% in size
# In short: as §1
# [14] = Quantitative High-Throughput drug screen in 47 multiple myeloma cell lines against the NCATS MIPE library collection: PCM6_Riken cell viability assay (AID 1919870); note: nearly all actives have a fitted effect of over 30% in size
# In short: as §1
# [15] = Quantitative High-Throughput drug screen in 47 multiple myeloma cell lines against the NCATS MIPE library collection: KMS28BM_JCRB cell viability assay (AID 1919874); note: nearly all actives have a fitted effect of over 35% in size
# In short: as §1
# Potency is the fitted concentration of half-maximal effect.
Structure (SMILES),Potency [1],Potency [2],Potency [3],Potency [4],Potency [5],Potency [6],Potency [7],Potency [8],Potency [9],Potency [10],Potency [11],Potency [12],Potency [13],Potency [14],Potency [15],viability [3]
Cc1ccccc1C(=O)c1ccc(Nc2ccc(Br)cc2N)cc1Cl,11.8 µM (active),10.5 µM (active),16.6 µM (active),11.8 µM (active),18.7 µM (active),18.7 µM (active),11.8 µM (active),23.5 µM (active),18.7 µM (active),,,,,,,
CCOC(=O)N1CCN([N+]([O-])=NOc2cc(ON=[N+]([O-])N3CCN(C(=O)OCC)CC3)c([N+](=O)[O-])cc2[N+](=O)[O-])CC1,2.96 µM (active),2.35 µM (active),4.69 µM (active),7.43 µM (active),4.69 µM (active),2.96 µM (active),9.35 µM (active),,5.9 µM (active),5.9 µM (active),4.18 µM (active),6.62 µM (active),8.33 µM (active),6.62 µM (active),7.43 µM (active),
CC(=O)O[C@]1(C(C)=O)CC[C@H]2[C@@H]3C=C(Cl)C4=CC(=O)[C@@H]5C[C@H]5[C@]4(C)[C@@H]3CC[C@@]21C,9.35 µM (active),23.5 µM (active),,8.33 µM (active),4.18 µM (active),11.8 µM (active),20.9 µM (active),inactive,inactive,,7.43 µM (active),7.43 µM (active),,,inactive,
COc1cc2c(cc1OC)CC(=O)N(CCCN(C)C[C@H]1Cc3cc(OC)c(OC)cc31)CC2,inactive,16.6 µM (active),,16.6 µM (active),inactive,,11.8 µM (active),inactive,,,inactive,,,inactive,inactive,
Nc1ccc(-c2ccc3ncc4ccc(=O)n(-c5cccc(C(F)(F)F)c5)c4c3c2)cn1,0.0209 µM (active),0.0332 µM (active),0.0053 µM (active),0.372 µM (active),,,,0.0059 µM (active),,,,,,,,
Cc1ccc2c(=O)c3cccc(CC(=O)O)c3oc2c1C,26.4 µM (active),18.7 µM (active),,18.7 µM (active),,20.9 µM (active),inactive,,,,,,,,inactive,
CNc1nc(Nc2ccc(C(=O)N3CCOCC3)cc2OC)ncc1Cl,inactive,14.8 µM (active),,inactive,,,,inactive,inactive,inactive,16.6 µM (active),,,16.6 µM (active),inactive,112%
Cn1cc(-c2ccc3nnc(Sc4ccc5ncccc5c4)n3n2)cn1,inactive,13.2 µM (active),,,26.4 µM (active),,,,,inactive,26.4 µM (active),18.7 µM (active),,,inactive,
CN(C(Cc1ccc(OS(=O)(=O)c2cccc3cnccc23)cc1)C(=O)N1CCN(c2ccccc2)CC1)S(=O)(=O)c1cccc2cnccc12 (stereo unspecified),4.69 µM (active),13.2 µM (active),9.35 µM (active),13.2 µM (active),13.2 µM (active),,,,,3.72 µM (active),,3.72 µM (active),6.62 µM (active),,14.8 µM (active),
CN1CCC(COc2cnc(-c3cccc(Cn4nc(-c5cccc(C#N)c5)ccc4=O)c3)nc2)CC1,0.059 µM (active),0.0469 µM (active),,20.9 µM (active),0.0332 µM (active),1.05 µM (active),,,,16.6 µM (active),0.332 µM (active),0.59 µM (active),0.526 µM (active),0.372 µM (active),inactive,
O=C(C=Cc1ccc(O)cc1)c1ccc(O)cc1O,4.69 µM (active),14.8 µM (active),,23.5 µM (active),18.7 µM (active),20.9 µM (active),,,10.5 µM (active),,16.6 µM (active),18.7 µM (active),,16.6 µM (active),,
CC(C)CN(C[C@@H](O)[C@H](Cc1ccccc1)NC(=O)O[C@H]1CO[C@H]2OCC[C@H]21)S(=O)(=O)c1ccc(N)cc1,2.96 µM (active),2.35 µM (active),,1.32 µM (active),3.72 µM (active),inactive,,inactive,9.35 µM (active),,16.6 µM (active),8.33 µM (active),13.2 µM (active),,,
C[C@@H](NC(=O)c1ncnc(N)c1Cl)c1ncc(C(=O)Nc2cc(C(F)(F)F)c(Cl)cn2)s1,7.43 µM (active),9.35 µM (active),16.6 µM (active),26.4 µM (active),,,13.2 µM (active),,,,10.5 µM (active),20.9 µM (active),,,,
COc1cc(CNC(=O)CCCCC=CC(C)C)ccc1O,14.8 µM (active),inactive,,inactive,13.2 µM (active),,,inactive,inactive,inactive,inactive,inactive,,inactive,inactive,120%
CCNC(=O)Nc1ccc(Oc2ncnc(N)c2C=NOC)cc1Cl,2.64 µM (active),14.8 µM (active),11.8 µM (active),,4.18 µM (active),,18.7 µM (active),,,inactive,2.96 µM (active),,,,,
